Results taken from PubChem BioAssay.
Several values for one entry are separate records, joined by “and”; a condition that tells them apart may be missing. Identical values can stand only once. Inconclusive results are not listed. Activity calls are given as the source filed them.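 How the source made its calls, unless noted: active means normalized viability below 100% at a tested concentration; inactive means the rest.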

What was measured:
[1] = growth inhibition of DIPG glioma cells, dose response, cell-based, SU-DIPG-XVII, MIPE5.0, CellTiter-Glo, qHTS (AID 1347060; cut-off not given, nearly all actives have AC50 up to about 26 µM;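 on AC50: cells exposed to compound for 48 hours before viability readout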); settings: SU-DIPG-XVII viability, CellTiter-Glo ATP luminescence
[2] = growth inhibition of DIPG glioma cells, dose response, cell-based, SU-DIPG-XIII, MIPE5.0, CellTiter-Glo, qHTS (AID 1347064; cut-off not given, nearly all actives have AC50 up to about 23 µM;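 on AC50: cells exposed to compound for 48 hours before the viability read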); settings: SU-DIPG-XIII viability, CellTiter-Glo ATP luminescence
[3] = viability loss in pontine glioma line – cell-based, SU-DIPG-XXV, MIPE5.0, CellTiter-Glo, qHTS, dose response (AID 1347065; cut-off not given, nearly all actives have AC50 up to about 26 µM;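 further: cells exposed to compound for 48 hours before ATP readout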); settings: CellTiter-Glo ATP luminescence
[4] = JHH-DIPG-1 glioma cell viability, MIPE5.0 library, CellTiter-Glo luminescence, qHTS (AID 1347067; cut-off not given, nearly all actives have AC50 up to about 26 µM;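 further: cells exposed to compound for 48 hours before readout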); settings: JHH-DIPG-1 glioma viability, CellTiter-Glo ATP luminescence
[5] = sensitizers of A549 cells to miR-34 induction, primary screen, imaging, A549 dox-inducible miR-34, nuclei and caspase counts (AID 1347080;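 active means compounds whose cell count with miR-34 switched on is under 0.7 times the count with it off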); settings: A549 miR-34 inducible, Hoechst nuclei count, 48 h
[6] = survival rescue of mitochondrial mutant cells in low glucose, primary screen, MELAS cybrids, Rieske KO mouse fibroblasts, CellTiter-Glo (AID 1508586;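 active means mean z-score across replicates of 1.96 or higher in either the MELAS or the Rieske mutant cell line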;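 further: z relative to plate mean and SD of compound and empty wells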)
[7] = ovarian cancer cell viability with rucaparib, profiling panel, oncology-focused library, rucaparib conditional (AID 1508598); settings: patient-derived ovarian cancer cells, CellTiter-Glo viability, 144 h, stronger effect = lower value
[8] = SU-DIPG-XXV glioma cell viability, MIPE5.0 library, qHTS (AID 1347068; cut-off not given, nearly all actives have IC50 up to about 30 µM;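 on IC50: cells exposed to compound for 48 hours before viability readout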)
[9] = stronger effect = lower value, cell number ratio, induced over uninduced
[10] = measured here: relative caspase fold change +Dox/-Dox
[11] = measured here: total cells with miR-34 induction, stronger effect = lower value
[12] = measured here: total cells without miR-34 induction
[13] = MELAS cybrid survival, CellTiter-Glo 48 h, stronger effect = higher value
[14] = Rieske KO mouse fibroblast survival, CellTiter-Glo 72 h
[15] = at 0.000305 µM, OCI-C5x cells, with rucaparib 10 µM, 100% = cells with rucaparib alone
[16] = at 0.000305 µM, OCI-C5x cells, without rucaparib
[17] = at 0.000305 µM, OCI-P5x cells, with rucaparib 20 µM, 100% = cells with rucaparib alone
[18] = at 0.000305 µM, OCI-P5x cells, without rucaparib
[19] = at 0.00122 µM, OCI-C5x cells, with rucaparib 10 µM, 100% = cells with rucaparib alone
[20] = at 0.00122 µM, OCI-C5x cells, without rucaparib
[21] = at 0.00122 µM, OCI-P5x cells, with rucaparib 20 µM, 100% = cells with rucaparib alone
[22] = at 0.00122 µM, OCI-P5x cells, without rucaparib
[23] = at 0.00488 µM, OCI-C5x cells, with rucaparib 10 µM, 100% = cells with rucaparib alone
[24] = at 0.00488 µM, OCI-C5x cells, without rucaparib
[25] = at 0.00488 µM, OCI-P5x cells, with rucaparib 20 µM, 100% = cells with rucaparib alone
[26] = at 0.00488 µM, OCI-P5x cells, without rucaparib
[27] = at 0.0195 µM, OCI-C5x cells, with rucaparib 10 µM, 100% = cells with rucaparib alone
[28] = at 0.0195 µM, OCI-C5x cells, without rucaparib
[29] = at 0.0195 µM, OCI-P5x cells, with rucaparib 20 µM, 100% = cells with rucaparib alone
[30] = at 0.0195 µM, OCI-P5x cells, without rucaparib
[31] = at 0.0781 µM, OCI-C5x cells, with rucaparib 10 µM, 100% = cells with rucaparib alone
[32] = at 0.0781 µM, OCI-C5x cells, without rucaparib
[33] = at 0.0781 µM, OCI-P5x cells, with rucaparib 20 µM, 100% = cells with rucaparib alone
[34] = at 0.0781 µM, OCI-P5x cells, without rucaparib
[35] = at 0.313 µM, OCI-C5x cells, with rucaparib 10 µM, 100% = cells with rucaparib alone
[36] = at 0.313 µM, OCI-C5x cells, without rucaparib
[37] = at 0.313 µM, OCI-P5x cells, with rucaparib 20 µM, 100% = cells with rucaparib alone
[38] = at 0.313 µM, OCI-P5x cells, without rucaparib
[39] = at 1.25 µM, OCI-C5x cells, with rucaparib 10 µM, 100% = cells with rucaparib alone
[40] = at 1.25 µM, OCI-C5x cells, without rucaparib
[41] = at 1.25 µM, OCI-P5x cells, with rucaparib 20 µM, 100% = cells with rucaparib alone
[42] = at 1.25 µM, OCI-P5x cells, without rucaparib
[43] = at 5 µM, OCI-C5x cells, with rucaparib 10 µM, 100% = cells with rucaparib alone
[44] = at 5 µM, OCI-C5x cells, without rucaparib
[45] = at 5 µM, OCI-P5x cells, with rucaparib 20 µM, 100% = cells with rucaparib alone
[46] = at 5 µM, OCI-P5x cells, without rucaparib

COc1cc(Nc2ncc(F)c(Nc3ccc4c(n3)NC(=O)C(C)(C)O4)n2)cc(OC)c1OC
inactive: fold change [5, 9] 1.02 and 1.15 | z-score [6, 13] -0.458 and -0.514 | viability [7, 15] 109% | viability [7, 16] 101% | viability [7, 19] 111% | viability [7, 20] 109% | viability [7, 23] 111% | viability [7, 24] 111% | viability [7, 27] 118% | viability [7, 28] 112% | viability [7, 31] 107% | viability [7, 32] 114% | viability [7, 35] 112% | viability [7, 36] 126% | viability [7, 39] 116% | viability [7, 40] 127% | viability [7, 43] 122% | viability [7, 44] 151%
0.841 and 0.707: fold change [5, 10]
active: AC50 [1] 1180 nM | AC50 [2] 1860 nM | AC50 [3] 1320 nM | AC50 [4] 5900 nM | viability [7, 17] 83% | viability [7, 18] 96.3% | viability [7, 21] 82.7% | viability [7, 22] 86.9% | viability [7, 25] 78.5% | viability [7, 26] 95.2% | viability [7, 29] 70.2% | viability [7, 30] 74.2% | viability [7, 33] 59.3% | viability [7, 34] 55% | viability [7, 37] 46.3% | viability [7, 38] 50% | viability [7, 41] 81.5% | viability [7, 42] 99.3% | viability [7, 45] 79% | viability [7, 46] 96.9%
1550 and 1090: cell count [5, 11]
0.0101 and 0.0182: z-score [6, 14]
1520 and 950: cell count [5, 12]

COc1nc(N)nc2c1ncn2C1OC(CO)C(O)C1O (configuration not stated)
6660: cell count [5, 11]
-0.253: z-score [6, 14]
7440: cell count [5, 12]
0.879: fold change [5, 10]
inactive: outcome [1] | outcome [2] | outcome [3] | outcome [4] | outcome [8] | fold change [5, 9] 0.895 | z-score [6, 13] -0.422

C#CC[C@H](c1nc2cc(Cl)ccc2c(=O)n1Nc1ccccc1)N(CCCN)C(=O)c1cccc(Cl)c1F
inactive: viability [7, 15] 125% | viability [7, 16] 105% | viability [7, 17] 109% | viability [7, 19] 130% | viability [7, 20] 102% | viability [7, 21] 109% | viability [7, 23] 115% | viability [7, 24] 109% | viability [7, 25] 107% | viability [7, 27] 125% | viability [7, 28] 112%
active: AC50 [1] 417 nM | AC50 [2] 4680 nM | AC50 [3] 372 nM | AC50 [4] 742 nM | IC50 [8] 417 nM | viability [7, 18] 94.3% | viability [7, 22] 97.9% | viability [7, 26] 92.1% | viability [7, 29] 96.2% | viability [7, 30] 90.6% | viability [7, 31] 67.5% | viability [7, 32] 57.4% | viability [7, 33] 91.9% | viability [7, 34] 49.8% | viability [7, 35] 57% | viability [7, 36] 55% | viability [7, 37] 59.6% | viability [7, 38] 17.5% | viability [7, 39] 56.2% | viability [7, 40] 46.9% | viability [7, 41] 54.9% | viability [7, 42] 15.7% | viability [7, 43] 1.31% | viability [7, 44] 3.55% | viability [7, 45] 0.597% | viability [7, 46] 1.54%

CN(NC(=O)CC(=O)NN(C)C(=S)c1ccccc1)C(=S)c1ccccc1
4660: cell count [5, 11]
-2.56: z-score [6, 14]
5740: cell count [5, 12]
1.14: fold change [5, 10]
active: AC50 [1] 18.6 nM | AC50 [2] 9.34 nM | AC50 [3] 18.6 nM | AC50 [4] 5.25 nM | z-score [6, 13] 2.12 | viability [7, 17] 83.3% | viability [7, 18] 88% | viability [7, 21] 80.6% | viability [7, 22] 75.2% | viability [7, 25] 82.9% | viability [7, 26] 81.1% | viability [7, 29] 88.5% | viability [7, 30] 84.6% | viability [7, 33] 98.6% | viability [7, 34] 81% | viability [7, 37] 96% | viability [7, 38] 95.1% | viability [7, 41] 82.2% | viability [7, 42] 97.2% | viability [7, 45] 99% | viability [7, 46] 98%
inactive: outcome [8] | fold change [5, 9] 0.813 | viability [7, 15] 121% | viability [7, 16] 108% | viability [7, 19] 135% | viability [7, 20] 131% | viability [7, 23] 143% | viability [7, 24] 129% | viability [7, 27] 151% | viability [7, 28] 131% | viability [7, 31] 140% | viability [7, 32] 122% | viability [7, 35] 126% | viability [7, 36] 133% | viability [7, 39] 125% | viability [7, 40] 123% | viability [7, 43] 128% | viability [7, 44] 121%

CN(CCOc1ccc(C[C@H](Nc2ccccc2C(=O)c2ccccc2)C(=O)O)cc1)c1ccccn1
inactive: outcome [1] | outcome [2] | outcome [3] | outcome [4] | outcome [8]

COc1cc(N2CCC(N3CCN(C)CC3)CC2)ccc1Nc1ncc(Cl)c(Nc2ccccc2P(C)(C)=O)n1
active: AC50 [1] 105 nM | AC50 [2] 332 nM | AC50 [3] 186 nM | AC50 [4] 1180 nM | IC50 [8] 1050 nM

CN1CCC(c2c(O)cc(O)c3c(=O)cc(-c4ccccc4Cl)oc23)C1CO (configuration not stated)
inactive: fold change [5, 9] 0.969 | z-score [6, 13] 0.124
0.481: fold change [5, 10]
active: AC50 [1] 934 nM | AC50 [2] 1180 nM | AC50 [3] 1180 nM | AC50 [4] 1180 nM | IC50 [8] 1860 nM
1620: cell count [5, 11]
-6.97: z-score [6, 14]
1670: cell count [5, 12]

C=CC(=O)Nc1cccc(Nc2nc(Nc3ccc(OCCOC)cc3)ncc2F)c1
1910: cell count [5, 12]
active: AC50 [1] 2350 nM | AC50 [2] 1660 nM | AC50 [3] 2090 nM | AC50 [4] 3720 nM | IC50 [8] 3320 nM | z-score [6, 13] 2.91
inactive: fold change [5, 9] 0.943
-0.365: z-score [6, 14]
0.349: fold change [5, 10]
1800: cell count [5, 11]

Cc1ncsc1-c1ccc([C@H](C)NC(=O)[C@@H]2C[C@@H](O)CN2C(=O)[C@@H](NC(=O)COCCCOCCNC(=O)C[C@@H]2N=C(c3ccc(Cl)cc3)c3c(sc(C)c3C)-n3c(C)nnc32)C(C)(C)C)cc1
active: AC50 [1] 132 nM | AC50 [2] 209 nM | AC50 [3] 74.2 nM | AC50 [4] 52.5 nM | IC50 [8] 332 nM

Cc1ccc(S(=O)(=O)Cc2nc(-c3ccc(C(=O)NCc4cccnc4)cc3)oc2C)cc1
5320: cell count [5, 12]
0.598: fold change [5, 10]
5090: cell count [5, 11]
inactive: fold change [5, 9] 0.957 | z-score [6, 13] -0.778
-0.8: z-score [6, 14]
active: AC50 [1] 52.5 nM | AC50 [2] 16.6 nM | AC50 [3] 14.8 nM | AC50 [4] 20.9 nM

CNC(=O)c1cccc2cc(Oc3ccnc4cc(OCC5(N)CC5)c(OC)cc34)ccc12
active: AC50 [1] 1480 nM | AC50 [2] 1320 nM | AC50 [3] 1860 nM | IC50 [8] 7420 nM

COc1ncc(-c2ccc3c(Nc4cc(Oc5cc(F)cc(F)c5)cc(C(=O)O)c4)c(S(=O)(=O)NC4CC4)cnc3c2)c(OC)n1
inactive: outcome [1] | outcome [2] | outcome [3] | outcome [8]

O=C(NOCC(O)CO)c1ccc(F)c(F)c1Nc1ccc(I)cc1F (configuration not stated)
2520: cell count [5, 12]
2790: cell count [5, 11]
-0.702: z-score [6, 14]
0.559: fold change [5, 10]
inactive: fold change [5, 9] 1.1 | z-score [6, 13] -0.718
active: AC50 [1] 417 nM | AC50 [2] 525 nM | AC50 [3] 934 nM | AC50 [4] 166 nM

Cc1c(F)cccc1NC(=O)Nc1ccc(Cl)c(S(=O)(=O)[C@H]2CCCNC2)c1O
inactive: outcome [1] | outcome [2] | outcome [3] | outcome [8]
